We go through 38 molecules from PubChem BioAssay (NCI).

This is part of a sample that, as a whole, favours compounds with a hit. Of some 83,000 tested, about 20% had one in any assay.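 Cells were grown in 96-well plates and exposed to the test compound at a single concentration for 48 hours; results are reported as percent growth, with values below 10 considered active.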 The source made the active and inactive calls.

One assay concerns LOX IMVI melanoma. The experiment in a line: NCI-60 one-dose screen, 48 h (100 = growth as untreated, 0 = no growth, -100 = all killed). Particulars: 10 µM unless noted.
Turning to `O=C1CC(c2ccc(I)cc2)OC2C=Cc3ccccc3C12` (stereo unspecified), the growth is 99.6% (inactive).
Same read-out and setting: the figure for `COc1ccc(NC(=O)Cn2c(/C=C/c3cccc(OC)c3)nc3ccccc3c2=O)cc1` is 22.4% (inactive).
Consider `COc1ccc2[nH]c(=O)c(CSc3ccccc3Nc3nccc(-c4ccc5c(c4)OCO5)n3)cc2c1`, for which the growth was 89.6% (inactive).
On the same count and under the same terms, for `Cc1nc2sccn2c1-c1nnc(SCC(C)C)o1` the value was 91.3% (inactive).
`O=c1c(-c2nc(-c3ccccc3)c(-c3ccccc3)[nH]2)coc2ccc(F)cc12`: the growth was 65.9% (inactive).
Take `CCN1C(=O)N(CC)C2NNC(Sc3c(C(=O)O)c4ccccc4n(CCC(C)C)c3=O)=NC21` (stereo unspecified): the growth is -41.7% (active).
Take `CCCCNc1ccc2c3c(cccc13)C(=O)N(c1cccc(-c3nn(-c4ccccc4)cc3-c3nc4ccccc4s3)c1)C2=O`: the growth was 94.4% (inactive).
Turning to `COc1ccc(C(=O)c2c(N)c(C#N)cn2-c2ccc([N+](=O)[O-])cc2)cc1`, the growth was 96.3% (inactive).
The same measure, in the same setting: for `COC(=O)c1cc(C(=O)CBr)n2c1ccc1c3ccccc3ccc12` the value was 31.9% (inactive); for `Cc1ccc(C2CC(c3ccc(NC(=S)Nc4ccccc4)cc3)=NN2c2ccc(S(N)(=O)=O)cc2)cc1` (stereo unspecified), 14.9% (inactive).
With `O=C1/C(=C/C=C/c2ccco2)SC(=S)N1CC(=S)C1C=CS(=O)(=O)C1` (stereo unspecified), the growth was 66.7% (inactive).
Take `Oc1ccc(F)c(Nc2nc(SCCN3CCOCC3)nc3c2cnn3CC(Cl)c2ccc(Br)cc2)c1` (stereo unspecified): the growth was -17.8% (active).
As for `Fc1ccc(Nc2nnc(-c3c[nH]c4ccccc34)o2)cc1`, the growth was 72.2% (inactive).
On the same count and under the same terms, for `COc1ccc(C(=O)/C=C/c2ccc3c(c2)OCCO3)cc1S(N)(=O)=O` the value was 23.7% (inactive); for `COc1ccc(C(=O)NNC(=O)CSc2nc3sc4c(c3c(=O)n2-c2ccc(Cl)cc2)CCCC4)cc1`, 55.5% (inactive).
On to `c1n[nH]cc1-c1nc2ccc3[nH]ncc3c2c2c1CC1(CC2)COC1`, for which the growth was 38.5% (inactive).
For the molecule `C#CCN(C)CCCOc1ccc(N(CC)C(=O)c2cc(C(C)C)c(O)cc2O)cc1Cl`, the growth is -95.4% (active).
For `COc1ccc2c(c1)c(-c1cc(N)n3nc(-c4c[nH]c5ccccc45)cc3n1)cn2C`, the growth is -86.1% (active).
Turning to `COc1sc(/C=N/NC(=O)c2[nH]c3ccc(Br)cc3c2-c2ccccc2)cc1Br`, the growth is -23.4% (active).
For the molecule `COc1ccc(C(=O)c2cc(C(C)=O)c3c(C)cc(C)cn23)cc1`, the growth was 54.9% (inactive).
With `COc1ccc(N=Nc2c(N)nn3c(-c4ccc5c(c4)C=S=C5)ccnc23)cc1`, the growth is 13% (inactive).
With `Cn1cc(-c2cc3nc(-c4cn(C)c5ncccc45)cc(N)n3n2)c2cc(F)ccc21`, the growth was 44.4% (inactive).
On to `O=C(COc1ccc(/C=C2/C(=O)Nc3ccc(Cl)cc32)cc1)Nc1ccc(Br)cc1`, for which the growth is -89.4% (active).
For `Cc1ccc2nc(COc3ccc(C(=O)NNC(=O)Nc4ccc(Cl)c(C(F)(F)F)c4)cc3)[nH]c2c1`, the growth is 69.1% (inactive).
`COc1ccc(N=Nc2c(N)nn3c(-c4ccc(F)cc4)ccnc23)cc1`: the growth is 86.8% (inactive).
As to `COc1cc(/C=C/C(=O)c2cnn(-c3cc(=O)[nH]c4ccc(C)cc34)c2C)cc(OC)c1OC`, the growth is -92% (active).
For the molecule `COc1ccc(-c2cc(C(=O)OCc3ccc(Br)cc3)nn2-c2ccc(S(C)(=O)=O)cc2)cc1OC`, the growth is 75.3% (inactive).
Turning to `Cc1ccc(C(=O)Nc2cc(-n3ccnc3)cc(C(F)(F)F)c2)cc1-n1cc(-c2cnc3cccnn23)nn1`, the growth was 39.4% (inactive).
In the case of `COc1cc(/C=C/C(=O)c2ccc(S(=O)(=O)NCCNc3nc(N(C)C)nc(N4CCOCC4)n3)cc2)cc(OC)c1OC`, the growth is -100% (active).
On the same count and under the same terms, for `O=C(N/N=C/c1ccsc1)c1[nH]c2ccc(Br)cc2c1-c1ccccc1` the value was -100% (active); for `Cc1[nH]nc2ccc3nc(-c4cnn(CCO)c4)c4c(c3c12)CCCC4`, 25.1% (inactive).
As to `CCOC(=O)/C(F)=C/C1CC1C1CCN(C(=O)OC(C)(C)C)CC1` (stereo unspecified), the growth is 103% (inactive).
As for `O=C(Nc1nc2ccccc2s1)Nc1ccccc1Cl`, the growth was 79.4% (inactive).
For `C/C(=N\Nc1ccc(C(=O)O)cc1)c1cnn(-c2cc(=O)[nH]c3ccc(C)cc23)c1C`, the growth was 94.9% (inactive).
`OC1CCC(Cn2c(C(F)(F)F)cc3c(Cl)ncnc32)CC1` (stereo unspecified): the growth was -98.4% (active).
On to `Cc1nn(-c2ccccc2)c2nc(C)n(C(=O)N/N=C/c3ccccc3)c(=O)c12`, for which the growth was 96.8% (inactive).
For `COc1cc(CNC(=O)C[C@H](C)CCC=C(C)C)ccc1OCc1cn(-c2ccc(Cl)cc2Cl)nn1`, the growth was 80.7% (inactive).
As for `Clc1ccccc1Nc1nnc(-c2c[nH]c3ccccc23)o1`, the growth is 15.5% (inactive).

Another assay has as its system SK-MEL-28 melanoma. Described as above. Particulars: 10 µM unless noted.
Take `O=C1CC(c2ccc(I)cc2)OC2C=Cc3ccccc3C12` (stereo unspecified): the growth is 116% (inactive).
Consider `COc1ccc(NC(=O)Cn2c(/C=C/c3cccc(OC)c3)nc3ccccc3c2=O)cc1`, for which the growth is 89.3% (inactive).
For `COc1ccc2[nH]c(=O)c(CSc3ccccc3Nc3nccc(-c4ccc5c(c4)OCO5)n3)cc2c1`, the growth is 95.9% (inactive).
Turning to `Cc1nc2sccn2c1-c1nnc(SCC(C)C)o1`, the growth is 104% (inactive).
On to `O=c1c(-c2nc(-c3ccccc3)c(-c3ccccc3)[nH]2)coc2ccc(F)cc12`, for which the growth is 69.6% (inactive).
As to `CCN1C(=O)N(CC)C2NNC(Sc3c(C(=O)O)c4ccccc4n(CCC(C)C)c3=O)=NC21` (stereo unspecified), the growth is 45.5% (inactive).
In the case of `CCCCNc1ccc2c3c(cccc13)C(=O)N(c1cccc(-c3nn(-c4ccccc4)cc3-c3nc4ccccc4s3)c1)C2=O`, the growth was 101% (inactive).
For `COc1ccc(C(=O)c2c(N)c(C#N)cn2-c2ccc([N+](=O)[O-])cc2)cc1`, the growth is 112% (inactive).
`COC(=O)c1cc(C(=O)CBr)n2c1ccc1c3ccccc3ccc12`: the growth is 92.3% (inactive).
For the molecule `Cc1ccc(C2CC(c3ccc(NC(=S)Nc4ccccc4)cc3)=NN2c2ccc(S(N)(=O)=O)cc2)cc1` (stereo unspecified), the growth is -57.7% (active).
Consider `O=C1/C(=C/C=C/c2ccco2)SC(=S)N1CC(=S)C1C=CS(=O)(=O)C1` (stereo unspecified), for which the growth is 93.9% (inactive).
For the molecule `Oc1ccc(F)c(Nc2nc(SCCN3CCOCC3)nc3c2cnn3CC(Cl)c2ccc(Br)cc2)c1` (stereo unspecified), the growth was 21% (inactive).
`Fc1ccc(Nc2nnc(-c3c[nH]c4ccccc34)o2)cc1`: the growth was 106% (inactive).
Take `COc1ccc(C(=O)/C=C/c2ccc3c(c2)OCCO3)cc1S(N)(=O)=O`: the growth is 101% (inactive).
`COc1ccc(C(=O)NNC(=O)CSc2nc3sc4c(c3c(=O)n2-c2ccc(Cl)cc2)CCCC4)cc1`: the growth is 72.5% (inactive).
In the case of `c1n[nH]cc1-c1nc2ccc3[nH]ncc3c2c2c1CC1(CC2)COC1`, the growth is 44.5% (inactive).
In the case of `C#CCN(C)CCCOc1ccc(N(CC)C(=O)c2cc(C(C)C)c(O)cc2O)cc1Cl`, the growth was 5.69% (active).
Same read-out and setting: the figure for `COc1ccc2c(c1)c(-c1cc(N)n3nc(-c4c[nH]c5ccccc45)cc3n1)cn2C` is -94.6% (active); for `COc1sc(/C=N/NC(=O)c2[nH]c3ccc(Br)cc3c2-c2ccccc2)cc1Br` it is 18.2% (inactive); for `COc1ccc(C(=O)c2cc(C(C)=O)c3c(C)cc(C)cn23)cc1` it is 72.9% (inactive).
Regarding `COc1ccc(N=Nc2c(N)nn3c(-c4ccc5c(c4)C=S=C5)ccnc23)cc1`, the growth was 63.1% (inactive).
With `Cn1cc(-c2cc3nc(-c4cn(C)c5ncccc45)cc(N)n3n2)c2cc(F)ccc21`, the growth is 92.8% (inactive).
As to `O=C(COc1ccc(/C=C2/C(=O)Nc3ccc(Cl)cc32)cc1)Nc1ccc(Br)cc1`, the growth was -26.7% (active).
For the molecule `Cc1ccc2nc(COc3ccc(C(=O)NNC(=O)Nc4ccc(Cl)c(C(F)(F)F)c4)cc3)[nH]c2c1`, the growth was -35.4% (active).
As to `COc1ccc(N=Nc2c(N)nn3c(-c4ccc(F)cc4)ccnc23)cc1`, the growth is 63.1% (inactive).
In the case of `COc1cc(/C=C/C(=O)c2cnn(-c3cc(=O)[nH]c4ccc(C)cc34)c2C)cc(OC)c1OC`, the growth was -77.2% (active).
Take `COc1ccc(-c2cc(C(=O)OCc3ccc(Br)cc3)nn2-c2ccc(S(C)(=O)=O)cc2)cc1OC`: the growth is 102% (inactive).
`Cc1ccc(C(=O)Nc2cc(-n3ccnc3)cc(C(F)(F)F)c2)cc1-n1cc(-c2cnc3cccnn23)nn1`: the growth was 34.6% (inactive).
The same measure, in the same setting: for `COc1cc(/C=C/C(=O)c2ccc(S(=O)(=O)NCCNc3nc(N(C)C)nc(N4CCOCC4)n3)cc2)cc(OC)c1OC` the value was -100% (active).
Same read-out and setting: the figure for `O=C(N/N=C/c1ccsc1)c1[nH]c2ccc(Br)cc2c1-c1ccccc1` is -87.4% (active).
Same read-out and setting: the figure for `Cc1[nH]nc2ccc3nc(-c4cnn(CCO)c4)c4c(c3c12)CCCC4` is 75.6% (inactive); for `CCOC(=O)/C(F)=C/C1CC1C1CCN(C(=O)OC(C)(C)C)CC1` (stereo unspecified) it is 119% (inactive).
On to `O=C(Nc1nc2ccccc2s1)Nc1ccccc1Cl`, for which the growth is 102% (inactive).
Same read-out and setting: for `C/C(=N\Nc1ccc(C(=O)O)cc1)c1cnn(-c2cc(=O)[nH]c3ccc(C)cc23)c1C` the value was 107% (inactive); for `OC1CCC(Cn2c(C(F)(F)F)cc3c(Cl)ncnc32)CC1` (stereo unspecified), 20.2% (inactive); for `Cc1nn(-c2ccccc2)c2nc(C)n(C(=O)N/N=C/c3ccccc3)c(=O)c12`, 105% (inactive).
The same measure, in the same setting: for `COc1cc(CNC(=O)C[C@H](C)CCC=C(C)C)ccc1OCc1cn(-c2ccc(Cl)cc2Cl)nn1` the value was 96.3% (inactive).
Still for that read-out and setting: the figure for `Clc1ccccc1Nc1nnc(-c2c[nH]c3ccccc23)o1` is 59.4% (inactive).
